This note sets out measurements from PubChem BioAssay (EPA / NIEHS).

SMILES strings stand for the structures. “And” between values parts separate entries of the source, which are not always exact repeats. Equal values may be shown once. Some compounds were tested as several samples or in several runs, with calls that do not always agree. The source made the active and inactive calls. The calls were made as follows: active = hit-call score of the fitted dose curve at least 0.9, where 1 is the maximum; inactive = score below 0.9.

Assay [1] is described as follows: ATG_GLI_CIS: Attagene CIS-FACTORIAL HepG2 Assay for human Zinc Finger Protein GLI1 (AID 2282945). The note with it: HepG2, Attagene cis-factorial reporter mRNA, GLI element; actives raise or lower the signal. The method in brief:
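Bidirectional curve fits relative to DMSO, using reporter mRNA levels from RT-PCR plus capillary electrophoresis. Cells were HepG2 transiently carrying cis-regulated reporter constructs, harvested 24 h after dosing.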

Assay [2] addresses Bile acid receptor (Homo sapiens) (UniProt Q96RI1). As to the kind of experiment: ATG_IR1_CIS: Attagene CIS-FACTORIAL HepG2 Assay for human Nuclear Receptor Subfamily 1 Group H Member 4 (NR1H4), IR1 submotif (AID 2282946). The note with it: IR1 reporter transcription, actives raise or lower the signal. The method, boiled down: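 Cells (human HepG2) carry transiently transfected cis-promoter reporter transcription units. Compounds are incubated 24 h, total RNA is reverse-transcribed and amplified, and labelled fragments are resolved by capillary electrophoresis. Curves use DMSO as baseline.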

Assay [3] in a line: ATG_GRE_CIS: Attagene CIS-FACTORIAL HepG2 Assay for human Glucocorticoid Response Elements (GRE) (AID 2282947). The note with it: HepG2 GRE cis-reporter, Attagene multiplex mRNA; actives raise or lower the signal. The method, boiled down: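 Transient MRTU transfection of human HepG2 liver cells; cis-regulated reporters report endogenous factors. 24 h dosing → RNA isolation → RT-PCR → 6-FAM primer extension → HpaI cut → CE fragment analysis. Bidirectional fit, DMSO negative control.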

Assay [4] in a line: ATG_ISRE_CIS: Attagene CIS-FACTORIAL HepG2 Assay for human Interferon Regulatory Factor 1 (IRF1) binding to an Interferon-Stimulated Response Element (ISRE) (AID 2282948). The following applies: HepG2 ISRE cis-reporter (Attagene), mRNA transcription readout; actives raise or lower the signal. The method, boiled down: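 Quantitation relies on labelled RT-PCR fragments separated by capillary electrophoresis. Human HepG2 cells bearing cis-promoter reporter constructs were treated 24 h; DMSO served as baseline for bidirectional fitting.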

The nature of assay [5]: ATG_M_32_CIS: Attagene CIS-FACTORIAL HepG2 Assay for M32 Transcription Factor (Internal Marker) (AID 2282949).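 Also: background control marker of the multiplexed CIS panel rather than a real target.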 The following applies: HepG2 Attagene cis-factorial M32 reporter, mRNA; actives raise or lower the signal. The method, boiled down:
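Fluorescent capillary electrophoresis peaks of HpaI-digested, FAM-labelled RT-PCR reporter products give the signal. Source: transiently transfected human liver HepG2 cells, 24 h after chemical dosing; bidirectional fitting against DMSO.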

Assay [6] can be described thus: ATG_M_06_CIS: Attagene CIS-FACTORIAL HepG2 Assay for M06 Transcription Factor (Internal Marker) (AID 2282950). The note with it: HepG2 Attagene CIS-FACTORIAL M06 internal marker reporter; actives raise or lower the signal. The method, boiled down: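 Serves as a background control readout. Transfected HepG2 exposed to compounds for 24 h, then reporter transcripts quantified by fluorescent RT-PCR and capillary electrophoresis. Both directions fitted against DMSO baseline.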

In assay [7] the target is Hypoxia-inducible factor 1-alpha (Homo sapiens) (UniProt Q16665). The assay can be described thus: ATG_HIF1a_CIS: Attagene CIS-FACTORIAL HepG2 Assay for human Hypoxia Inducible Factor 1 (HIF1A) (AID 2282951). The following applies: HepG2 Attagene cis-factorial HIF1a reporter transcription; actives raise or lower the signal. The method in brief:
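Endogenous-TF cis reporter readout, human HepG2 cells, 24 h incubation; mRNA detected via RT-PCR and capillary electrophoresis fluorescence; DMSO-normalised bidirectional fitting.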

A short description of assay [8]: ATG_MRE_CIS: Attagene CIS-FACTORIAL HepG2 Assay for human Metal Responsive Element (MRE) (AID 2282954). The note with it: HepG2 MRE cis-reporter transcription, Attagene multiplex; actives raise or lower the signal. The method in brief:
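Transient MRTU transfection of HepG2 (FuGene 6); 24 h dosing; total RNA → oligo(dT) RT, PCR, 6-FAM primer extension, HpaI cut, CE. Bidirectional fit vs DMSO.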

A short description of assay [9]: ATG_PBREM_CIS: Attagene CIS-FACTORIAL HepG2 Assay for human Phenobarbital-responsive Enhancer Module (PBREM) (AID 2282955). The following applies: HepG2 PBREM cis-reporter, Attagene multiplexed transcription; actives raise or lower the signal. The method, boiled down: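 Readout: reporter mRNA, fluorescent RT-PCR fragments separated by capillary electrophoresis. System: HepG2 transiently transfected with cis-regulated reporter units. Exposure: 24 h. Analysis: bidirectional, DMSO baseline.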

Assay [10] addresses Paired box protein Pax-6 (Homo sapiens) (UniProt P26367). The assay can be described thus: ATG_Pax6_CIS: Attagene CIS-FACTORIAL HepG2 Assay for human Paired Box 6 (PAX6) (AID 2282956). The following applies: HepG2 CIS-FACTORIAL PAX6 reporter transcription, RNA readout; actives raise or lower the signal. The method in brief: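 After twenty-four hours of chemical exposure, transfected HepG2 cells are harvested for RNA. Cis-promoter reporter transcripts are amplified, fluorescently labelled and sized by capillary electrophoresis, with gain and loss of signal scored against DMSO.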

A short description of assay [11]: ATG_PXRE_CIS: Attagene CIS-FACTORIAL HepG2 Assay for human Pregnane X Receptor Element (PXRE) (AID 2282957). The note with it: HepG2 Attagene CIS-FACTORIAL PXRE reporter, mRNA; actives raise or lower the signal. The method, boiled down:
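Transiently transfected HepG2 cells were dosed and incubated for 24 h. RNA was then isolated, DNase-treated, reverse-transcribed and reporter sequences amplified. Labeled, HpaI-digested fragments were quantified by capillary electrophoresis against DMSO.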

Assay [12] can be described thus: ATG_PPRE_CIS: Attagene CIS-FACTORIAL HepG2 Assay for human Peroxisome Proliferator-activated Response Element (PPRE) (AID 2282958). The note with it: HepG2 PPRE cis-element reporter, Attagene transcription factor profiling; actives raise or lower the signal. The method, boiled down:
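After human HepG2 hepatoma cells were transiently transfected with cis-promoter reporter constructs, they were exposed to test chemicals for 24 hours. Reporter RNA was then reverse-transcribed, PCR-amplified, FAM-labeled, HpaI-digested and quantified by capillary electrophoresis.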

Assay [13] is described as follows: ATG_RORE_CIS: Attagene CIS-FACTORIAL HepG2 Assay for human RAR-related Orphan Receptor Element (RORE) (AID 2282959). The following applies: HepG2 Attagene cis-factorial RORE reporter, mRNA; actives raise or lower the signal. The method in brief: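 Measured here: transcript induction of a cis-regulated reporter in HepG2 cells transiently transfected via FuGene 6. After 24 h, RNA was processed by RT-PCR and fluorescent capillary electrophoresis; DMSO defined baseline activity.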

Assay [14] in a line: ATG_Sox_CIS: Attagene CIS-FACTORIAL HepG2 Assay for human SRY-box transcription factor (SOX) (AID 2282960). The note with it: HepG2 Attagene cis-factorial SOX reporter, mRNA; actives raise or lower the signal. The method in brief:
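Using transiently transfected HepG2 cells, reporter transcription driven by cis elements was assessed 24 h after dosing. Signal was fluorescence of capillary-separated RT-PCR products, with DMSO defining baseline activity.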

In assay [15] the target is Transcription factor Sp1 (Homo sapiens) (UniProt P08047). As to the kind of experiment: ATG_Sp1_CIS: Attagene CIS-FACTORIAL HepG2 Assay for human Specificity Protein 1 (Sp1) (AID 2282961). The following applies: HepG2 Sp1 cis-reporter transcription, actives raise or lower the signal. The method in brief:
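After transient transfection of HepG2 cells with cis-promoter reporter units and 24 h chemical treatment, reporter transcripts were quantified by RT-PCR and capillary electrophoresis fluorescence. Gain- and loss-of-signal fitted against DMSO.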

Assay [16] addresses Signal transducer and activator of transcription 3 (Homo sapiens) (UniProt P40763). As to the kind of experiment: ATG_STAT3_CIS: Attagene CIS-FACTORIAL HepG2 Assay for human Signal Transducer and Activator of Transcription 3 (STAT3) (AID 2282963). The following applies: HepG2, Attagene cis-factorial STAT3 reporter transcription; actives raise or lower the signal. The method in brief: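 Endogenous STAT3-responsive cis-element activity was read in transiently transfected HepG2 cells after 24 h treatment. Reporter transcripts were quantified via RT-PCR and capillary electrophoresis, with DMSO as negative control and bidirectional curve fitting.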

Assay [17] in a line: ATG_TA_CIS: Attagene CIS-FACTORIAL HepG2 Assay for human TA Basal Promoter (AID 2282964). The note with it: HepG2 Attagene CIS-factorial TA basal promoter reporter; actives raise or lower the signal. The method in brief:
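Background-control readout: TA basal promoter reporter mRNA, fitted in both directions relative to DMSO. Measured by RT-PCR and capillary electrophoresis 24 hours after treating HepG2 human liver cells transiently carrying multiplexed cis-regulated reporter constructs.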

Assay [18] concerns the target Hepatocyte nuclear factor 6 (Homo sapiens) (UniProt Q9UBC0). The assay can be described thus: ATG_HNF6_CIS: Attagene CIS-FACTORIAL HepG2 Assay for human Hepatocyte Nuclear Factor 6 (HNF6) (AID 2282952). The following applies: HepG2 Attagene cis-factorial HNF6 reporter transcription; actives raise or lower the signal. The method, boiled down:
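Reporter mRNA induction or loss in HepG2 after 24 h exposure; transient cis-MRTU transfection; fragments quantified by capillary electrophoresis; bidirectional analysis, DMSO as negative control.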

Assay [19] addresses Heat shock factor protein 1 (Homo sapiens) (UniProt Q00613). As to the kind of experiment: ATG_HSE_CIS: Attagene CIS-FACTORIAL HepG2 Assay for human Heat Shock Transcription Factor 1 (HSE) (AID 2282953). The note with it: HepG2 HSE cis-reporter, Attagene RNA transcription; actives raise or lower the signal. The method, boiled down:
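Endogenous transcription factor activity in transiently transfected HepG2, read as reporter mRNA by RT-PCR with fluorescent capillary electrophoresis after 24 h. Gain or loss of signal fitted versus DMSO baseline.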

The nature of assay [20]: ATG_SREBP_CIS: Attagene CIS-FACTORIAL HepG2 Assay for human Sterol Regulatory Element Binding (SREBP) (AID 2282962). The note with it: HepG2 Attagene cis-factorial SREBP reporter, mRNA; actives raise or lower the signal. The method, boiled down:
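Twenty-four hours after chemical dosing of transfected HepG2 cultures, reporter RNA was converted to cDNA, amplified, end-labelled with 6-FAM and resolved by capillary electrophoresis. Responses were fitted relative to DMSO.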

Hepatocyte nuclear factor 6 (Homo sapiens), sequence (Q9UBC0 whole entry, looked up, the tested form may be a part): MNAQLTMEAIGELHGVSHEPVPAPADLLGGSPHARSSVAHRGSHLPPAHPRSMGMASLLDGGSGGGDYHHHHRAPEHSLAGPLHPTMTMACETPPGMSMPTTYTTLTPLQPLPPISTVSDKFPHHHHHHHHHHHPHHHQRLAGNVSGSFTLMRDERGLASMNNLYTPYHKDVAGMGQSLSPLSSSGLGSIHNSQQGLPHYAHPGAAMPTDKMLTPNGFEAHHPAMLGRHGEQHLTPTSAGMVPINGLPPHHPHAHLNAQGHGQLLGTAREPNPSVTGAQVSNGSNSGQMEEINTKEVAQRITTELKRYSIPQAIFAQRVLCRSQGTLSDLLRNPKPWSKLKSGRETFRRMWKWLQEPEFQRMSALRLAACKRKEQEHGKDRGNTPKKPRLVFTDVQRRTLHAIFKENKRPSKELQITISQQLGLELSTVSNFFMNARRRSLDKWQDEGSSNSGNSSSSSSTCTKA
Paired box protein Pax-6 (Homo sapiens), sequence (P26367 whole entry, looked up): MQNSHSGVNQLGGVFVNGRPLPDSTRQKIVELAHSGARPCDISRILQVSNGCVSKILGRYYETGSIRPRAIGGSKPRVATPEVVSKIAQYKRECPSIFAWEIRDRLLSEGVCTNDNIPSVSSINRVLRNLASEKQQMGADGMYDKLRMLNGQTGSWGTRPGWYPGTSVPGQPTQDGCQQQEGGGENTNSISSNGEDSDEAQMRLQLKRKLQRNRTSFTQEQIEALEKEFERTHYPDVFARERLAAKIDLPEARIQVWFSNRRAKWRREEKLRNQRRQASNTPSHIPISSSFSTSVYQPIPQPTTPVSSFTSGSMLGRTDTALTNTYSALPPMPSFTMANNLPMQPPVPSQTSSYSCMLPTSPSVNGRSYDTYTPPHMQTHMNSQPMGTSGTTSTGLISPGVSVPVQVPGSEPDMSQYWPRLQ
Bile acid receptor (Homo sapiens), sequence (Q96RI1 whole entry, looked up, the tested form may be a part): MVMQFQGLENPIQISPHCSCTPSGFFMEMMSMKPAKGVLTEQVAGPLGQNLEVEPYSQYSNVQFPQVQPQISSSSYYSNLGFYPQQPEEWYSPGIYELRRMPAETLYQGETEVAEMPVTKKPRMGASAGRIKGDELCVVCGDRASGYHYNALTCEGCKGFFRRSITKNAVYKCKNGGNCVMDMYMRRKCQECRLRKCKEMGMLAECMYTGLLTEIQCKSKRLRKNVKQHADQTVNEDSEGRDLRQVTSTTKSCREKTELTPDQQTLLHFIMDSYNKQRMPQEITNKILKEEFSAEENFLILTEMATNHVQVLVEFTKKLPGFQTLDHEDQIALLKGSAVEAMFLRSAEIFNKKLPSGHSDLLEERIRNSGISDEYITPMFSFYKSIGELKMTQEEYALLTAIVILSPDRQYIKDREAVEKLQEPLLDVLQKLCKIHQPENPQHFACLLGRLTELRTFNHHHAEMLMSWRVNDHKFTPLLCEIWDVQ
Signal transducer and activator of transcription 3 (Homo sapiens), sequence (P40763 whole entry, looked up): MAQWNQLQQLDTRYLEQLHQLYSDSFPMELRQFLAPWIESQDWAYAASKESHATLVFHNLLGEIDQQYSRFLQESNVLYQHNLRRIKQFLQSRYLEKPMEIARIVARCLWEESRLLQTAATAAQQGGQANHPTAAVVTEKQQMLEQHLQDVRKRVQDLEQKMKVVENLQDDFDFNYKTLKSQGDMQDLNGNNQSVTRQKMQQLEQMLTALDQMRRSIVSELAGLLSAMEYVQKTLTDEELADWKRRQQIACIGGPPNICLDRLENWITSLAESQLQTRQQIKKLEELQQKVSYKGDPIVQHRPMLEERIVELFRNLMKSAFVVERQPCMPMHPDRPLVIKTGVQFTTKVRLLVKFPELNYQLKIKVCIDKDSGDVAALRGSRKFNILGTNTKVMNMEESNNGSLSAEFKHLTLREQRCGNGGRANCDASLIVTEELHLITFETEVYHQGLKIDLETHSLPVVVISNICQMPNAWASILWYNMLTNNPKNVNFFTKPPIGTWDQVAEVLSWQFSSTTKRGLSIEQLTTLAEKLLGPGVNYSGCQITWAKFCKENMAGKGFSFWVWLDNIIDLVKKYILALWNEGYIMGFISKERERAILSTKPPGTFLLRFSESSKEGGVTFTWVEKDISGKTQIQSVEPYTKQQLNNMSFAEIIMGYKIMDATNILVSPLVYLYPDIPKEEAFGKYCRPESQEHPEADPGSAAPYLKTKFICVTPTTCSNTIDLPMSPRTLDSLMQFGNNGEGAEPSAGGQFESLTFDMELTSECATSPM
Transcription factor Sp1 (Homo sapiens), sequence (P08047 whole entry, looked up): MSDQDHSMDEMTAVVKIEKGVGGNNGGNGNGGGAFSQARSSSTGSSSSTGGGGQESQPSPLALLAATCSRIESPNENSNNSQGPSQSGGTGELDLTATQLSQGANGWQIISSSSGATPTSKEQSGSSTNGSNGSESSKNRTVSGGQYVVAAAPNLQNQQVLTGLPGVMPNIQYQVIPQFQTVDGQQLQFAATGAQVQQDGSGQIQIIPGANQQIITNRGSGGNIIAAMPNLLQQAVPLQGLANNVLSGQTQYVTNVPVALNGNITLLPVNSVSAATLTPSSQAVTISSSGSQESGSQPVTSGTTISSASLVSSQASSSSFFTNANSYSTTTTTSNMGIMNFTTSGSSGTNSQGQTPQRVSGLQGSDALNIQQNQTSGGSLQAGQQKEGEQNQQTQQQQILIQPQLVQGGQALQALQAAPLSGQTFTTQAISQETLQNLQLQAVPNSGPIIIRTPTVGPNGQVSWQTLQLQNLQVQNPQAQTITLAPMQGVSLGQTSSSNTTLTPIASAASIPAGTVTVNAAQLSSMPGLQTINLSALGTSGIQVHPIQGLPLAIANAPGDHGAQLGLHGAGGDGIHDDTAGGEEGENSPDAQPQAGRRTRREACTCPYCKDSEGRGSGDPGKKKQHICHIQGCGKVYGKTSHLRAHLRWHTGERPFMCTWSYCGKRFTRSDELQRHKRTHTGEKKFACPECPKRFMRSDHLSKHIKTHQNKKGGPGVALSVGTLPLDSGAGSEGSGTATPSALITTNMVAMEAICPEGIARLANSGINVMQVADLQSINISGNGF
Hypoxia-inducible factor 1-alpha (Homo sapiens), sequence (Q16665 whole entry, looked up): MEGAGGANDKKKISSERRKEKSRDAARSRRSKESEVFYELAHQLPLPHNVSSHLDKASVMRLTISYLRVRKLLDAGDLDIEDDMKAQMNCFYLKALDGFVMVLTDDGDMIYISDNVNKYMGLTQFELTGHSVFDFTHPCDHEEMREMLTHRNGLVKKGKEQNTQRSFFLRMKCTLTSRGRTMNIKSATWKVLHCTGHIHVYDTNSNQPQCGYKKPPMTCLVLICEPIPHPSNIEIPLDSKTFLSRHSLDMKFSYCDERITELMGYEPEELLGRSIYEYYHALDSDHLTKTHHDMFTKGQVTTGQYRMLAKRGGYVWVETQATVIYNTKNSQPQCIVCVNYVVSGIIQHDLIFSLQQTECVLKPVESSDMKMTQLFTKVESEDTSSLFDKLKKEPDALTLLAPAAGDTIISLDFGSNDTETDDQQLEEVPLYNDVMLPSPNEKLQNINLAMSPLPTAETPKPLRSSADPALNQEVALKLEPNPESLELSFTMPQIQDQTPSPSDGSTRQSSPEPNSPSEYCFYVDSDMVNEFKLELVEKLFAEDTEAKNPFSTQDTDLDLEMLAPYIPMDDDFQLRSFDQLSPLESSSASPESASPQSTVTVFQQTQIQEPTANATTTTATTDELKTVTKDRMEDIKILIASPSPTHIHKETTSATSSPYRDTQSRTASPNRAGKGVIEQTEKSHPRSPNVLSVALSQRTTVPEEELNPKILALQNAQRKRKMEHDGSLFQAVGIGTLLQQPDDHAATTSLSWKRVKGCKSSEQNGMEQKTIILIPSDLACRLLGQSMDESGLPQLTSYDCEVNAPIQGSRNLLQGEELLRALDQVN
Heat shock factor protein 1 (Homo sapiens), sequence (Q00613 whole entry, looked up): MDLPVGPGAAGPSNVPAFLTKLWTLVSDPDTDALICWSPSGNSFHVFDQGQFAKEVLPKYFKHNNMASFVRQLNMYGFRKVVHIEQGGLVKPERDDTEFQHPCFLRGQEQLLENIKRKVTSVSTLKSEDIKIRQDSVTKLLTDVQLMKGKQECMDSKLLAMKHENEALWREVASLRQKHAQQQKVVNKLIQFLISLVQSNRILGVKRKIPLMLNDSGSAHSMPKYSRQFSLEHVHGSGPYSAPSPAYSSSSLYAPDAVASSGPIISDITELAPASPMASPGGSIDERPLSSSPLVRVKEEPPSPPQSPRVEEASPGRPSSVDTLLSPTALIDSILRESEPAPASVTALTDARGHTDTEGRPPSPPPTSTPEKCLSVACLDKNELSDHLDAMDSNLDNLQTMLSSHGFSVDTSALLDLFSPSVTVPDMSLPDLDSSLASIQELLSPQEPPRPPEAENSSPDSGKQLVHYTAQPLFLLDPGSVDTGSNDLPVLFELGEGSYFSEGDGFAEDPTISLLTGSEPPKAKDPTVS

For `CCCCCCOC(=O)c1ccccc1O`, the compound was classed as inactive in assay [1], in assay [2], in assay [3], in assay [4], in assay [5] and in assay [6]. For the same compound, the compound was classed as inactive in assay [7], in assay [8], in assay [9], in assay [10], in assay [12] and in [13]. Further, the result in assay [14], in assay [15], in assay [16] and in assay [17] was inactive. The AC50 in assay [11] is 62.5 µM (active).
Regarding `CCCCOCCOCCOC(=O)CCCCC(=O)OCCOCCOCCCC`, the compound was classed as inactive in assay [1], in [2], in [3], in assay [4], in assay [5] and in assay [6]. In addition, the result in assay [18], in [19], in [8], in assay [9], in [10] and in assay [12] was inactive. Also, the call in assay [13], in assay [14], in assay [15], in assay [20], in assay [16] and in [17] was inactive. For the same compound, the AC50 in assay [11] was 26.9 µM (active).
Turning to `CCCCCCS`, the result in [1], in assay [2], in assay [3], in assay [5], in [6] and in assay [7] was inactive. In addition, the result in assay [18], in assay [8], in assay [9], in assay [10], in assay [11] and in [12] was inactive. Moreover, the compound was called inactive in [13], in assay [15], in assay [16] and in assay [17]. In assay [4], the concentration at half-maximal activity (AC50) was 133 µM (active).
Take `O=C(CC(=O)C(F)(F)C(F)(F)F)C(F)(F)F`: the compound was classed as inactive in assay [1], in [2], in assay [4], in assay [5], in assay [18] and in assay [8]. Moreover, the outcome in assay [9], in assay [10], in assay [11], in assay [15], in assay [20] and in [16] was inactive. Also, in [17], the result was inactive. The half-maximal activity concentration (AC50) was 106 µM (active) in assay [2]; 76.4 µM (active) in assay [11]; 51.2 µM (active) and 64 µM (active) in assay [12].

What is called AC50 is the concentration giving half of the maximal activity seen.
